Twelve compounds from PMC5540273 (PLoS ONE, 2017) can be followed below.

Structures are written as SMILES.
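Also: KINOMEscan kinase panel screen.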

The assay concerns EPHA4. Conditions: concentration: 1 μM, replicates: in singlicate; n = 1.
For the compound `Nc1ncc(-c2ccc3nccc(-c4ccncc4)c3c2)cc1S(=O)(=O)N1CCCCC1` [GSK1693850], the “%Inh” value came out at 3%.

For `COc1cccc(CC(=O)N2CCc3cc(-c4cn(C)c5ncnc(N)c45)ccc32)c1` [GSK2608899], the “%Inh” value was found to be 4%.

Consider `CC(C)NCC(Cc1ccccc1)NC(=O)c1cc(Br)c(-c2ccnc3[nH]ccc23)s1.Cl.Cl` (stereo not drawn) [GSK1383281], for which the “%Inh” value is 0%.

With `Nc1ncc(-c2cn[nH]c2)c2scc(-c3ccc4c(c3)CCN4C(=O)Cc3ccccc3)c12` [GSK2593067], the “%Inh” value stood at 0%.

Consider `Cc1cccc(Nc2nc(NCCN)ncc2C(N)=O)c1` [GSK1292139], for which the “%Inh” value was found to be 0%.

`CC(C)c1nc(-c2cccc(NS(=O)(=O)c3c(F)cccc3F)c2)c(-c2ccnc(Nc3ccc(N4CCOCC4)nc3)n2)s1.Cl` [GSK1723980]: the “%Inh” value turned out to be 27%.

As to `Cc1ccc(-c2ccc3occ(-c4ccc(S(C)=O)cc4)c3c2)nn1` (stereo not drawn), the “%Inh” value was found to be 11%.

In the case of `COc1ccc(C2=C(Nc3cccc(O)c3)C(=O)NC2=O)cc1` [SB-390766], the “%Inh” value worked out at 0%.

Take `COc1ccc(NC(=O)c2ccoc2)cc1-c1ccc(C(=O)NCC2CC2)cc1` [GW810437]: the “%Inh” value is given as 0%.

Take `Cc1nn2c(=O)cc(N3CCO[C@H](C)C3)nc2n1Cc1cccc(Cl)c1Cl` [GSK2373693]: the “%Inh” value is 0%.

`Cl.O=C(Nc1ccc(Oc2ccc3[nH]c(NC(=O)c4ccco4)nc3c2)cc1)Nc1cc(C(F)(F)F)ccc1F` [GW683134]: the “%Inh” value is 93.6%.

As to `O=C(O)C(F)(F)F.O=c1[nH]ccc2nc(N[C@@H]3CCNC3)nc(Nc3ccc4c(c3)S(=O)(=O)CC4)c12` [GSK2181306], the “%Inh” value came out at 16%.
